Results filed as inconclusive are left out. Where a call stands in place of a potency, no number is given. Activity calls are given as the source filed them. Unless noted, calls follow the shape of the full dose curve.
target: Estrogen receptor (Homo sapiens) (UniProt P03372); experiment: qHTS assay for small molecule antagonists of estrogen receptor alpha signaling (AID 588513; active = well fitted curve in the direction sought with a large enough effect in the signal ratio, with a control signal flat, not every such curve was filed as active; the % refers to the signal ratio); conditions: ER-alpha-UAS-bla HEK293, beta-lactamase ratio, antagonist mode; series mostly up to 76.9 µM
Summary of the method: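 ER-alpha-UAS-bla GripTite HEK 293 cells in 2% charcoal/dextran-treated FBS medium; compounds titrated (1:2, duplicate), then stimulated with 0.5 nM 17-beta-estradiol for 18 h at 37C. CCF4 beta-lactamase fluorescence; Hill-fit IC50 and efficacy.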

Chain of Estrogen receptor (Homo sapiens) (P03372 whole entry, looked up): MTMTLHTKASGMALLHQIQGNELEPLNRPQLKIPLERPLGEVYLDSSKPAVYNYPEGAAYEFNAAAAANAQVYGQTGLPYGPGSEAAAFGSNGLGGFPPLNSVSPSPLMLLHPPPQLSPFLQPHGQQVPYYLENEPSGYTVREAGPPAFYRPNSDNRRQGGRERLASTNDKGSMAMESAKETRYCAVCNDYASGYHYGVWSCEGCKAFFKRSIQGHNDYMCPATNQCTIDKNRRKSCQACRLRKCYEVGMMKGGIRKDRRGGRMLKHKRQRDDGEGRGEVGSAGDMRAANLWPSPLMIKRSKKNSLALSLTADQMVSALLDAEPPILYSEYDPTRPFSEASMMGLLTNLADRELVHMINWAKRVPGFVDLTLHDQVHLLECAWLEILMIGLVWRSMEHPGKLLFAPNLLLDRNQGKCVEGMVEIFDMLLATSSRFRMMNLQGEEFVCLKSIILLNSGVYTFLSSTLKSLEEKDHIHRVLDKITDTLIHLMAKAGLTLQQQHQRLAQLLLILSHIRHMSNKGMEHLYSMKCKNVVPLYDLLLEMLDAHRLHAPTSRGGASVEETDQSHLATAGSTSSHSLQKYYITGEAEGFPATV

| SMILES | outcome |
| --- | --- |
| CN1C[C@H](C(=O)N[C@]2(C)O[C@@]3(O)[C@@H]4CCCN4C(=O)[C@H](Cc4ccccc4)N3C2=O)C=C2c3cccc4[nH]cc(c34)C[C@H]21 | inactive |
| Nc1ccccc1C(=O)O | inactive |
| CCC(C)(C)c1ccc(O)cc1 | inactive |
| COP(=S)(OC)Oc1ccc(SC)c(C)c1 | inactive |
| CC(C)NC(C)C | inactive |

target: Estrogen receptor (Homo sapiens) (UniProt P03372); experiment: qHTS assay for small molecule agonists of estrogen receptor alpha signaling (AID 588514); conditions: ER-alpha-UAS-bla HEK293, beta-lactamase ratio, 18 h; series mostly up to 76.8 µM; also: nearly all actives have a fitted effect of over 70% in size; also: potency is read from the fitted curve at half-maximal effect
Summary of the method: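 Reporter-gene assay. […] controls beta-lactamase in HEK 293 GripTite cells; after 18 hrs with compound, CCF4 substrate is added for 2 hrs and fluorescence is read.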

| SMILES | Potency |
| --- | --- |
| CN1C[C@H](C(=O)N[C@]2(C)O[C@@]3(O)[C@@H]4CCCN4C(=O)[C@H](Cc4ccccc4)N3C2=O)C=C2c3cccc4[nH]cc(c34)C[C@H]21 | inactive |
| Nc1ccc([As](=O)(O)O)cc1 | 15.8 µM (active) |
| Nc1ccccc1C(=O)O | inactive |
| COP(=S)(OC)Oc1ccc(SC)c(C)c1 | inactive |
| COC(=O)C(c1ccccc1)C1CCCCN1 (stereo unspecified) | inactive |
| CC(C)NC(C)C | inactive |

From PubChem BioAssay (NCATS)
